Assay results: PubChem BioAssay (Tox21)
“And” between values parts separate entries of the source, which are not always exact repeats. Identical values can stand only once. Inconclusive results are not listed. More than one record can exist for a structure, and the calls need not agree. The source made the active and inactive calls. Unless noted, calls come from the whole dose curve; as a rule, active = well fitted curve in the direction sought with a large enough effect in the repeat runs; inconclusive = weak or mixed curves; inactive = no such curve, though single readings can be large; an effect the other way counts as inactive or inconclusive.

Experiments:
[1] = qHTS assay to identify aromatase inhibitors - cell viability counter screen (AID 743084);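 note: cells stimulated with testosterone during compound exposure; nearly all actives have a fitted effect of over 55% in size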; note: potency is the fitted concentration of half-maximal effect
[2] = target: Aryl hydrocarbon receptor (Homo sapiens) (UniProt P35869); assay: qHTS assay to identify small molecule that activate the aryl hydrocarbon receptor (AhR) signaling pathway (AID 743085); note: nearly all actives have a fitted effect of over 15% in size; note: potency is the fitted concentration of half-maximal effect;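 for activation: HG2L7.5c1 human HepG2 liver cells with stably integrated DRE-driven firefly reporter; series mostly up to about 70 µM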
How it was run: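 HepG2 cells stably carrying a 20-DRE firefly luciferase reporter (HG2L7.5c1) treated with compound for 24 hr at 37C. Luciferase read by ONE-Glo luminescence, with CellTiter-Fluor viability read first.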

[3] = qHTS assay to identify small molecule that activate the aryl hydrocarbon receptor (AhR) signaling pathway - cell viability counter screen (AID 743086); note: nearly all actives have a fitted effect of over 45% in size; note: potency is the fitted concentration of half-maximal effect
How it was run: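 HepG2-AhR-luc (HG2L7.5c1) cells, 4000/well, were preincubated 5 h at 37C, exposed to compound in qHTS format for 24 hr at 37C, then given CellTiter-Fluor for 30 min; viability was read as fluorescence in the reporter wells.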

[4] = target: Peroxisome proliferator-activated receptor gamma (Homo sapiens) (UniProt P37231); assay: qHTS assay to identify small molecule agonists of the peroxisome proliferator-activated receptor gamma (PPARg) signaling pathway (AID 743094; active = well fitted activation curve with a large enough effect in the signal ratio in the repeat runs, not every such curve was filed as active; the % refers to the signal ratio; note: potency is the fitted concentration of half-maximal effect)
How it was run: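 GeneBLAzer PPARg UAS-bla HEK293H cells were plated, rested 5 h, then exposed to compounds for 17 h at 37C. Beta-lactamase activity was read by LiveBLAzer B/G FRET substrate fluorescence after 1 h at room temperature.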

[5] = qHTS assay to identify small molecule antagonists of the peroxisome proliferator-activated receptor gamma (PPARg) signaling pathway - cell viability counter screen (AID 743194); conditions: Potency: co-treated with 50 nM rosiglitazone; note: nearly all actives have a fitted effect of over 55% in size; note: potency is the fitted concentration of half-maximal effect
How it was run: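 PPARg-UAS-bla HEK293H cells were plated, rested 5 h at 37 C, then treated with compounds plus rosiglitazone (50 nM final) for 17 h at 37 C; viability was then read by CellTiter-Glo luminescence after 30 min at room temperature.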

[6] = qHTS assay for small molecule agonists of the antioxidant response element (ARE) signaling pathway - cell viability counter screen (AID 743203; calls by dose curve; note: nearly all actives have a fitted effect of over 55% in size)
How it was run: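 ARE-bla HepG2 cells were plated, rested 5 h at 37C/5% CO2, then exposed to compounds in DMSO for 16 h. Viability was read as CellTiter-Glo luminescence after 30 min at room temperature, in the same wells as the ARE screen.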

[7] = qHTS assay for small molecule activators of the heat shock response signaling pathway - cell viability counter screen (AID 743209); note: nearly all actives have a fitted effect of over 50% in size; note: potency is the fitted concentration of half-maximal effect
How it was run: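 HSE-bla HeLa cells plated overnight, then exposed to Tox21 compounds (23 nL in DMSO) for 5 h at 37 C. After the bla reporter read, CellTiter-Glo was added in the same wells and luminescence read after 30 min at room temperature.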

[8] = qHTS assay for small molecule activators of the heat shock response signaling pathway (AID 743210; active = well fitted activation curve with a large enough effect in the signal ratio in the repeat runs, with a control signal flat, not every such curve was filed as active; the % refers to the signal ratio; note: series mostly up to about 63 µM)
How it was run: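 HSE-bla HeLa cells (beta-lactamase reporter under heat shock response elements) were exposed to compounds for 5 h at 37 C, then loaded with LiveBLAzer B/G FRET substrate for 2.5 h at room temperature before fluorescence reading.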

[9] = qHTS assay to identify small molecule agonists of the peroxisome proliferator-activated receptor delta (PPARd) signaling pathway - cell viability counter screen (AID 743211); note: nearly all actives have a fitted effect of over 55% in size; note: potency is the fitted concentration of half-maximal effect
How it was run: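 PPARd-bla HEK293H cells (3000/well) were pre-incubated 5 h at 37 C, then exposed to compound for 17 h at 37 C. After 2 h with LiveBLAzer substrate, CellTiter-Glo was added to the same wells; luminescence read after 30 min at room temperature.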

[10] = qHTS assay to identify small molecule antagonists of the peroxisome proliferator-activated receptor delta (PPARd) signaling pathway - cell viability counter screen (AID 743213); note: nearly all actives have a fitted effect of over 50% in size; note: potency is the fitted concentration of half-maximal effect
How it was run: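 Cytotoxicity counter screen: CellTiter-Glo luminescence read 30 min after addition, in the same wells as the reporter assay. There, PPARd UAS-bla HEK293H cells (3000/well) were treated 17 h at 37 C with compound and 300 nM L165041.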

[11] = target: Peroxisome proliferator-activated receptor delta (Homo sapiens) (UniProt Q03181); assay: qHTS assay to identify small molecule antagonists of the peroxisome proliferator-activated receptor delta (PPARd) signaling pathway (AID 743215; active = well fitted inhibition curve with a large enough effect in the signal ratio in the repeat runs, not every such curve was filed as active; the % refers to the signal ratio;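 note: cells stimulated with agonist L165041 at 300 nM final during compound exposure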; note: potency is the fitted concentration of half-maximal effect)
How it was run: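 PPARd-bla HEK293H cells (UAS-bla reporter) preincubated 5 h, then given compound plus 300 nM final L165041 agonist for 17 h at 37 C. Beta-lactamase activity read by LiveBLAzer B/G FRET substrate fluorescence after 2 h at room temperature.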

[12] = qHTS assay to identify small molecule agonists of the farnesoid-X-receptor (FXR) signaling pathway - cell viability counter screen (AID 743218); note: nearly all actives have a fitted effect of over 45% in size; note: potency is the fitted concentration of half-maximal effect
How it was run: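 FXR-UAS-bla HEK 293T cells exposed to compounds for 16 h at 37C. Cytotoxicity read in the same wells by CellTiter-Glo luminescence after 30 min at room temperature, following the beta-lactamase FRET read.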

[13] = qHTS assay to identify small molecule antagonists of the farnesoid-X-receptor (FXR) signaling pathway - cell viability counter screen (AID 743221; active = well fitted cell-killing curve with a large enough effect in the repeat runs, not every such curve was filed as active; note: nearly all actives have a fitted effect of over 50% in size)
How it was run: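 GeneBLAzer FXR-UAS-bla HEK 293T cells, compound plus chenodeoxycholic acid (50 uM final), 16 h at 37 C. CellTiter-Glo added to the same wells after the beta-lactamase read; luminescence read after 30 min at room temperature as viability.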

[14] = qHTS assay for small molecule agonists of the antioxidant response element (ARE) signaling pathway (AID 743202; active = well fitted activation curve with a large enough effect in the signal ratio in the repeat runs, not every such curve was filed as active; the % refers to the signal ratio; note: potency is the fitted concentration of half-maximal effect)
How it was run: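 Read-out: LiveBLAzer B/G FRET substrate fluorescence after 2 h at room temperature, following 16 h compound treatment at 37 C of HepG2 cells carrying an ARE-driven beta-lactamase reporter.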

[15] = target: Peroxisome proliferator-activated receptor delta (Homo sapiens) (UniProt Q03181); assay: qHTS assay to identify small molecule agonists of the peroxisome proliferator-activated receptor delta (PPARd) signaling pathway (AID 743212; calls by dose curve)
How it was run: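 GeneBLAzer PPARd UAS-bla HEK293H cells (beta-lactamase reporter under UAS control), plated and rested 5 h at 37 C, then exposed to compounds in DMSO at 37 C; LiveBLAzer B/G FRET substrate added, 2 h room temperature, fluorescence read.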

[16] = target: Vitamin D3 receptor (Homo sapiens) (UniProt P11473); assay: qHTS assay to identify small molecule agonists of the vitamin D receptor (VDR) signaling pathway (AID 743222; calls by dose curve)
How it was run: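 VDR-bla cells plated 4 h at 37 C, then exposed to compounds for 16 h at 37 C. Beta-lactamase reporter activity measured by fluorescence after 2 h room-temperature loading with LiveBLAzer B/G FRET substrate.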

[17] = target: Vitamin D3 receptor (Homo sapiens) (UniProt P11473); assay: qHTS assay to identify small molecule antagonists of the vitamin D receptor (VDR) signaling pathway (AID 743223; active = well fitted inhibition curve with a large enough effect in the signal ratio in the repeat runs, not every such curve was filed as active; the % refers to the signal ratio)
How it was run: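 VDR-bla cells were treated with compound plus 3 nM final 1alpha,25-dihydroxyvitamin D3 for 16 h at 37C. Beta-lactamase reporter read by B/G FRET substrate fluorescence after 2 h at room temperature. qHTS format.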

[18] = target: Bile acid receptor (Homo sapiens) (UniProt Q96RI1); assay: qHTS assay to identify small molecule antagonists of the farnesoid-X-receptor (FXR) signaling pathway (AID 743217; active = well fitted inhibition curve with a large enough effect in the signal ratio in the repeat runs, not every such curve was filed as active; the % refers to the signal ratio)
How it was run: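 FXR-UAS-bla HEK 293T cells (beta-lactamase reporter) given compound plus chenodeoxycholic acid (50 uM final), 16 h at 37C. LiveBLAzer B/G FRET substrate added for 2 h at room temperature; fluorescence read.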

[19] = target: Bile acid receptor (Homo sapiens) (UniProt Q96RI1); assay: qHTS assay to identify small molecule agonists of the farnesoid-X-receptor (FXR) signaling pathway (AID 743220; active = well fitted activation curve with a large enough effect in the signal ratio in the repeat runs, not every such curve was filed as active; the % refers to the signal ratio)
How it was run: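 Beta-lactamase reporter under UAS control in GeneBLAzer FXR HEK 293T cells (5000/well) measured with LiveBLAzer FRET substrate after 2 h at room temperature. Compound exposure lasted 16 h at 37C.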

Measured: Potency

Bile acid receptor (Homo sapiens), sequence (Q96RI1 whole entry, looked up): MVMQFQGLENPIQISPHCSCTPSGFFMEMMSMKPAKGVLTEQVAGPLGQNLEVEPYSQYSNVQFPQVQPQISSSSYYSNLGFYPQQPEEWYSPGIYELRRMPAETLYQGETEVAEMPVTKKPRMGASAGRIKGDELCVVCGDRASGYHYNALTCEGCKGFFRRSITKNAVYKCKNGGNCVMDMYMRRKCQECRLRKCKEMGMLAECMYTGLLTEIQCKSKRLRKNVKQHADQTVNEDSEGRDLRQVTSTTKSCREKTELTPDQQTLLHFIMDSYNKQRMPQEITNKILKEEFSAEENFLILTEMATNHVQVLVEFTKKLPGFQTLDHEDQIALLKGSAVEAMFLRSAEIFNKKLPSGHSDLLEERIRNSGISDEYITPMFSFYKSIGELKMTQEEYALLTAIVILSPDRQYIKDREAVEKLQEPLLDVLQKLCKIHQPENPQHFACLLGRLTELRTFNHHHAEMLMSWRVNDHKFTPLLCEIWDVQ
Aryl hydrocarbon receptor (Homo sapiens), sequence (P35869 whole entry, looked up): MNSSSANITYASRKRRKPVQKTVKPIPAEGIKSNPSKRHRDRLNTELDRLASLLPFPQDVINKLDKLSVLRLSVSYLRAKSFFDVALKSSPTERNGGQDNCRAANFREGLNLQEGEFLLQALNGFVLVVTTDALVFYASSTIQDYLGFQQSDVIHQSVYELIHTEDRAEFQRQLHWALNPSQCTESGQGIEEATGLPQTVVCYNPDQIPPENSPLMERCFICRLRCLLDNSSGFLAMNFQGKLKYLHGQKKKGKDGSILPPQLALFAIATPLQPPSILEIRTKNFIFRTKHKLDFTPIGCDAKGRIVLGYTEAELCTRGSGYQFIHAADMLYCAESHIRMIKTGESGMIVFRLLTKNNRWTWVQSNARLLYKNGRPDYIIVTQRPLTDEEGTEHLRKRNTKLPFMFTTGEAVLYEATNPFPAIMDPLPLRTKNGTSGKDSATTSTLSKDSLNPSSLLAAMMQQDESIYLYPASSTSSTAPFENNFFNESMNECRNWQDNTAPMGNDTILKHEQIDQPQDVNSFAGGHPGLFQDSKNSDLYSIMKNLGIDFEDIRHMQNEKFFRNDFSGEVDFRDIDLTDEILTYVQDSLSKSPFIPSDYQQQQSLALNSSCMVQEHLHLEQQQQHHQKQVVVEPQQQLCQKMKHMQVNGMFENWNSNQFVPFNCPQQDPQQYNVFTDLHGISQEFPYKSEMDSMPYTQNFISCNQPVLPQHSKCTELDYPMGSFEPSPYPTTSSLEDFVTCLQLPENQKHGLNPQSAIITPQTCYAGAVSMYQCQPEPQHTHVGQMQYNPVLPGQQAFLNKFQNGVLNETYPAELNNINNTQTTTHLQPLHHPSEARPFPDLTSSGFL
Peroxisome proliferator-activated receptor delta (Homo sapiens), sequence (Q03181 whole entry, looked up): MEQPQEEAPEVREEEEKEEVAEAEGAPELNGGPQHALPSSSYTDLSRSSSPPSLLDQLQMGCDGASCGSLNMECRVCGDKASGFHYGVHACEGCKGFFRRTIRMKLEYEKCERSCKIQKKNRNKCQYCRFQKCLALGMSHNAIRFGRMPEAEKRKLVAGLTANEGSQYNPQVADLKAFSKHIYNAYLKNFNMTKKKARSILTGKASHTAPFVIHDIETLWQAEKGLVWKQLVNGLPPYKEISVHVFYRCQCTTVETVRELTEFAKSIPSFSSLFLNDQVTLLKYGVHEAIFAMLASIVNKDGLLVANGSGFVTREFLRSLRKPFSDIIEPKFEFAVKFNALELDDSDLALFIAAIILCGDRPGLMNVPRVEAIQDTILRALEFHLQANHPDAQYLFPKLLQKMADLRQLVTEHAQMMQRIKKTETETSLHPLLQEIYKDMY
Peroxisome proliferator-activated receptor gamma (Homo sapiens), sequence (P37231 whole entry, looked up): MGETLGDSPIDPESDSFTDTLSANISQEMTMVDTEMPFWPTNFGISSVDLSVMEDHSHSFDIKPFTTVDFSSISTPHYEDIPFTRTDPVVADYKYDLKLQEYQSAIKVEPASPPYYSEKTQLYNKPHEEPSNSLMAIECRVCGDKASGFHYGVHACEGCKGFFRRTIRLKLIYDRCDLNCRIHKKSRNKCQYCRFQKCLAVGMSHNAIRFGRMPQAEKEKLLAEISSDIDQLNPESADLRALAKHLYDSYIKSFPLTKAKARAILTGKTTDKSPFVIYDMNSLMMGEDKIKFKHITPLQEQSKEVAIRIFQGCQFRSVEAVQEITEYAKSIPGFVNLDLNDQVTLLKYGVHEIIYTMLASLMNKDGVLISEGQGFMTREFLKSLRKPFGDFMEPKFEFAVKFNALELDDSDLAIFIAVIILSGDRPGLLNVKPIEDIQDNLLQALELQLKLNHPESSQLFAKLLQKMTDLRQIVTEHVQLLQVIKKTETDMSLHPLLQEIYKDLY
Vitamin D3 receptor (Homo sapiens), sequence (P11473 whole entry, looked up): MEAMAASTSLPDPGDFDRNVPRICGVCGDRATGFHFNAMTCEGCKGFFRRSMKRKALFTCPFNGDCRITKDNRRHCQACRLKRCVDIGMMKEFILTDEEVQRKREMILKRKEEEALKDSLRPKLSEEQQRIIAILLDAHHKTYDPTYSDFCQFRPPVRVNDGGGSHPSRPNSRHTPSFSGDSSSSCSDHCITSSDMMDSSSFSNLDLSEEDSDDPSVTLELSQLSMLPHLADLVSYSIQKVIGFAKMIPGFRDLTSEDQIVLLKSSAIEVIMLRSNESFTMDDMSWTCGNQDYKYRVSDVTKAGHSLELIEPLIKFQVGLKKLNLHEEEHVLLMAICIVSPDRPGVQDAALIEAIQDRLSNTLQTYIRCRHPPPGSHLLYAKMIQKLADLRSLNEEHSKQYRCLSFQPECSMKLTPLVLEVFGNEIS

CCCCC(CC)CO[N+](=O)[O-] (stereo unspecified)
not listed: [14] | [15] | [16] | [17] | [18] | [19]
inactive: all other assays above

COP(=O)(OC)OC(Br)C(Cl)(Cl)Br (stereo unspecified)
active: [1] 48.6 µM | [4] 54.9 µM | [14] 19.4 µM and 9.69 µM
not listed: [5] | [9] | [10] | [11] | [18] | [19]
inactive: all other assays above

CCCCC1C(=O)NC(=O)N(C2CCCCC2)C1=O (stereo unspecified)
not listed: [8] | [11] | [15]
inactive: all other assays above

C[C@]12CC[C@H]3[C@@H](CCC4=CC(=O)CC[C@@H]43)[C@@H]1CC[C@@H]2OC(=O)CCc1ccccc1
not listed: [14] | [18] | [19]
inactive: all other assays above

CC(C)OC(=O)Cc1ccccc1
not listed: [6] | [11] | [15] | [18] | [19]
inactive: all other assays above

OCCSSCCO
not listed: [14] | [16] | [17]
inactive: all other assays above

CCC(C)(C)O
not listed: [6] | [8] | [18] | [19]
inactive: all other assays above

CC(C)(c1ccccc1)c1cc(-n2nc3ccccc3n2)c(O)c(C(C)(C)c2ccccc2)c1
not listed: [5] | [18] | [19]
inactive: all other assays above

C=CCSSCC=C
not listed: [5] | [6] | [15] | [18] | [19]
inactive: all other assays above

CCC1(CCC(C)C)C(=O)NC(=O)NC1=O
inactive: [1] | [2] | [3] | [4] | [5] | [14] | [7] | [10] | [11] | [19]

CCNC(=O)NC(=O)/C(C#N)=N/OC
not listed: [5] | [6] | [17]
inactive: all other assays above

CCOC(=O)C1OC1(C)c1ccccc1 (stereo unspecified)
not listed: [8] | [11] | [15] | [16] | [17] | [18] | [19]
inactive: all other assays above

COc1cc(CC(C)N)c(OC)cc1Br (stereo unspecified)
not listed: [9] | [10] | [14] | [16] | [17] | [18] | [19]
inactive: all other assays above

Nc1ccc2c(c1)Cc1ccccc1-2
active: [2] 68.2 µM
not listed: [9] | [14] | [18] | [19]
inactive: all other assays above

Clc1ccc2ccccc2c1
not listed: [6] | [10] | [16] | [17]
inactive: all other assays above

C=CCOC(=O)C(C)(C)OC(=O)c1cc(-n2c(=O)cc(C(F)(F)F)n(C)c2=O)ccc1Cl
not listed: [13] | [14] | [15] | [16] | [17] | [18] | [19]
inactive: all other assays above

COC(=O)Cc1ccccc1
not listed: [5] | [17] | [18] | [19]
inactive: all other assays above

Nc1ccccc1C(=O)OCCc1ccccc1
active: [2] 30.6 µM
not listed: [11] | [14] | [15] | [18] | [19]
inactive: all other assays above

COCc1cnc(C2=NC(C)(C(C)C)C(=O)N2)c(C(=O)O)c1 (stereo unspecified)
not listed: [11] | [14]
inactive: all other assays above

CCSCc1ccccc1OC(=O)NC
not listed: [6] | [10]
inactive: all other assays above

CN1CC[C@]23c4c5ccc(O)c4O[C@H]2[C@@H](O)CC[C@H]3[C@H]1C5
not listed: [8] | [11] | [15] | [18] | [19]
inactive: all other assays above

O=C=NC1CCCCC1
active: [2] 54.6 µM
not listed: [5] | [10] | [12] | [15] | [16]
inactive: all other assays above

Nc1c(Br)cc(Br)c2c1C(=O)c1ccccc1C2=O
active: [2] 7.25 µM
not listed: [12] | [14] | [15] | [16] | [18] | [19]
inactive: all other assays above

CC(=O)NNc1ccccc1
inactive: [1] | [2] | [3] | [5] | [14] | [7] | [18] | [19] | [17]

CN(C)c1ccc(N=O)cc1
inactive: [18] | [19] | [13] | [17]
inactive and 49 µM (active): [12]
active: [1] 6.13 µM and 15.4 µM | [2] 21.8 µM and 21.7 µM | [3] 61.3 µM and 68.6 µM | [5] 49.1 µM and 34.7 µM | [7] 3.9 µM and 5.49 µM | [9] 43.6 µM | [10] 43.6 µM | [11] 21.9 µM

C[C@H]1[C@@H]2Cc3ccc(O)cc3[C@@]1(C)CCN2C
not listed: [4] | [8] | [14] | [17]
inactive: all other assays above
